# Screening results (PubChem BioAssay)
# Arbovirus anti: antivirals against arbovirus infection | arbovirus infection cell-based antiviral screen | inhibition, % at 10 µM | hit rate 0.37% among 200,000 | AID 1251; in the data active = inhibition above about 30%
# L major viab: Leishmania major promastigote growth inhibition; Leishmania major promastigotes, resazurin fluorescence viability; inhibition, % at 10 µM; hit rate 9% among 200,000; AID 1063; in the data active = inhibition above about 50%;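 also: promastigotes grown with compound for 44 hours at 28 °C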
# CHOP inh: CHOP inhibition in unfolded protein response; inhibition, % at 10 µM; CHO-K1 CHOP-promoter luciferase, tunicamycin-induced, 15-18 h; hit rate 3.8% among 220,000;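 active = compounds that reduced the stress-induced luciferase reporter signal by more than about 70% of percent inhibition, limit read from the data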;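 also: 0% = tunicamycin plus vehicle and 100% = wells without tunicamycin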
# WT yeast gro inh: growth inhibition of WT yeast, mitochondrial fusion screen; mitochondrial fusion phenotypic screen, WT strain; inhibition, % at 10 µM; hit rate 2.1% among 190,000; AID 1362; in the data active = inhibition above about 58%; tested in S. cerevisiae
# CHOP confirm: confirmation of CHOP induction inhibitors | CHO-CHOP promoter luciferase reporter, tunicamycin-induced, luminescence | hit rate 45% among 2,100 | inhibition, % at 10 µM | shares compounds with CHOP inh;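 active = mean of three repeat readings of reporter signal inhibition above a set limit, cut at about 70% in these data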;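 also: 0% = tunicamycin plus vehicle and 100% = wells lacking tunicamycin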
# An asterisk follows results filed as active; x = no result given. In the library only some 12% were active in any assay of this set; here they are far more common.
SMILES,Arbovirus anti,L major viab,CHOP inh,WT yeast gro inh,CHOP confirm
COc1cccc2oc(-c3ccco3)cc(=O)c12,7,31,-7,15,x
N=C1/C(=C/c2cccn2Cc2ccc(Cl)cc2)C(=O)N=C2SC=CN12,-4,-4,55,5,x
Cc1c(-c2nc(N)nc(Nc3ccc(F)cc3)n2)oc2ccccc12,3,8,106*,1,40
CC/C(=N\Nc1ccccc1[N+](=O)[O-])c1ccc(O)cc1,0,3,100*,19,26
CC1CCC(n2c(=S)[nH]c3ccccc3c2=O)CC1 (centres undefined),12,1,103*,1,104*
O=c1oc2ccccc2c(Cl)c1CN1CCCCC1,2,14,107*,-2,123*
CCCOc1ccc(N2C(=O)CC(SC(=NCC)Nc3cccc(F)c3)C2=O)cc1 (centres undefined),-7,-1,105*,11,108*
CC(=O)OCCCNc1cc(Sc2ccc(Cl)cc2)c2nonc2c1[N+](=O)[O-],-44,3,109*,-14,114*
CCN(CC)C(=O)/C=C/c1ccc(OC)c(S(=O)(=O)N2CCCCC2)c1,-12,0,7,-5,x
CC(/C=C1\SC(=O)N(CCCC(=O)O)C1=O)=C\c1ccccc1,25,-8,101*,18,110*
O=C(Nc1ccccc1)C1CCCCN1S(=O)(=O)c1ccccc1 (centres undefined),11,7,2,-7,x
COc1cccc(C2CC(=O)Nc3cc4c(cc32)CCC4)c1 (centres undefined),-13,3,46,27,x
C=CCc1ccc(OCCCOc2ccc(C)c(C)c2)c(OC)c1,12,-6,25,7,x
CC(C)Cn1c(=O)[nH]c(=O)c2c(C(F)(F)F)cc(-c3ccccc3)nc21,x,x,99*,x,100*
N#Cc1c(N)nc(-c2ccccc2)nc1-c1ccccc1,-3,-5,107*,-11,21
Cc1ccc(Sc2ccc(/C=N/O)cc2[N+](=O)[O-])cc1,-4,4,101*,15,20
CCCN(CC1CC1)C(=O)CSc1ncnc2sccc12,0,1,7,-13,x
CCOC(=O)C1CCN(S(=O)(=O)c2ccc(OC)c(OC)c2)CC1,9,-6,18,-4,x
O=C(CCc1nc2ccccc2s1)OCC(=O)c1ccc[nH]1,2,-7,-9,-5,x
CS(=O)(=O)c1ccc(C(=O)OCC(=O)NC(=O)C2CCCCC2)cc1[N+](=O)[O-],5,-3,97*,-14,10
Cc1cc(Nc2ccccc2C(=O)O)n(-c2ccc([N+](=O)[O-])cc2)n1,x,x,12,x,x
CSc1cc(-c2ccc(Cl)cc2)n(Cc2ccccc2)c(=O)c1C#N,-3,1,101*,-6,29
CCCCOc1ccc(-c2cc(C(=O)NNC(=S)NCC)c3ccccc3n2)cc1,-41,9,-66,53,x
O=C(NNc1ncccc1Cl)c1c(Cl)cccc1Cl,-5,-3,7,3,x
CCc1ccc(OCC(=O)NC(NC(=S)Nc2ccccc2)C(Cl)(Cl)Cl)cc1 (centres undefined),-20,44,105*,13,105*
Cc1cc(C)nc(-n2cc(C(=O)c3cc(F)ccc3O)cn2)n1,-7,-3,97*,15,27
Clc1ccccc1CN(Cc1ccccc1)c1ncnc2nc[nH]c12,-35,0,107*,49,39
Cc1ccc2sc(NC(=O)c3ccc(N4C(=O)CCC4=O)cc3)nc2c1C,-4,-7,100*,3,-21
CC(=O)Nc1ccccc1/C=C/c1ccc2c(C)cc(C)c(O)c2n1,-7,-4,97*,77*,24
